Experimental data published in PubChem BioAssay (NCI).
The panel holds about 79,000 compounds, 15% with a hit somewhere; the sample as a whole holds those more often. The source made the active and inactive calls. Rule as the data show it: active = growth inhibition above about 70%; inactive = the rest. Where a SMILES comes first, the peptide text is derived from it. The star is where a group is joined. Fmoc = O=C(OCC1c2ccccc2-c2ccccc21)*; OBn = c1ccc(CO*)cc1; tBu = CC(C)(C)*

Legend:
[1] = NCI Yeast Anticancer Drug Screen. Data for the rad50 strain (AID 155);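 also: 0% = growth of vehicle-only cultures of the same strain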; conditions: S. cerevisiae rad50 strain growth inhibition; at 50.0 µM; stronger effect = higher value
How it was run: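 Cells are treated with compound, grown, and their growth is then scored against vehicle-only cultures of the same repair-deficient yeast strain.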

[2] = NCI Yeast Anticancer Drug Screen. Data for the mec2-1 strain (AID 157); conditions: S. cerevisiae mec2-1 strain, at 50.0 µM, stronger effect = higher value
How it was run: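 Mutant yeast (mec2-1) grown with compound; growth inhibition relative to vehicle control reported.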

[3] = NCI Yeast Anticancer Drug Screen. Data for the sgs1 mgt1 strain (AID 161);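 also: 0% = growth of cultures given vehicle only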; conditions: S. cerevisiae sgs1 mgt1 strain, at 50.0 µM, stronger effect = higher value
How it was run: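 This yeast growth screen uses a strain with defined DNA-repair lesions; compound-treated growth is compared with vehicle-treated growth.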

[4] = NCI Yeast Anticancer Drug Screen. Data for the cln2 rad14 strain (AID 165);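 also: 0% = growth equal to vehicle treated cultures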; conditions: S. cerevisiae cln2 rad14 strain, at 50.0 µM, stronger effect = higher value
How it was run: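 Readout is yeast growth inhibition versus vehicle-treated controls, using a strain with cln2 and rad14 alterations exposed to compound.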

[5] = NCI Yeast Anticancer Drug Screen. Data for the bub3 strain (AID 167); conditions: S. cerevisiae bub3 mutant strain, at 50.0 µM, stronger effect = higher value
How it was run: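 Part of a panel of yeast mutants defective in DNA damage repair or cell cycle regulation. Each strain is grown with compound, and inhibition is calculated relative to solvent-treated cultures.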

[6] = NCI Yeast Anticancer Drug Screen. Data for the mlh1 rad18 strain (AID 175); conditions: S. cerevisiae mlh1 rad18 strain growth inhibition; at 50.0 µM; stronger effect = higher value
How it was run: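 Genetically defined yeast (DNA repair-deficient) exposed to compounds; growth inhibition determined relative to vehicle.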

Measured: growth inhibition

COc1ccc(N=Nc2c(C)c(C#N)c(=S)n(C3OC(CO)C(O)C(O)C3O)c2C)cc1 (stereo unspecified)
inactive: [1] 16.1% | [2] 14.1% | [3] 46.6% | [4] 7.9% | [5] 28.1% | [6] 21.7%

CCOC(=O)C(C)C(=O)NCc1ccccc1 (stereo unspecified)
inactive: [1] -4.55% | [2] -4.9% | [3] -6.8% | [4] -43.5% | [5] 9.35% | [6] 11.3%

CCCCC(C)(O)CCC (stereo unspecified)
inactive: [1] 5.8% | [2] -11.9% | [3] 0.5% | [4] 5.05% | [5] 7.3% | [6] -6.05%

O=[N+]([O-])c1cccc(N=C2c3ccccc3CN2c2cccc([N+](=O)[O-])c2)c1
inactive: [1] -23.4% | [2] 5.8% | [3] -5.3% | [4] 26.7% | [5] 11.5% | [6] -0.4%

CCOc1c(Cl)c(Cl)c(Cl)c(Cl)c1Cl
inactive: [1] -9.8% | [2] 3.95% | [3] -6.7% | [4] 9.3% | [5] -2.9% | [6] 5.4%

Cc1ccc(S)c(C(O)(C(F)(F)F)C(F)(F)F)c1
inactive: [1] -4.75% | [2] 3.65% | [3] 11.7% | [4] 3.55% | [5] 8.3% | [6] 23.2%

CC(=O)OCC(=O)c1cc(C)n(C)c(=O)c1CN1C(=O)c2ccccc2C1=O
inactive: [1] -10.7% | [2] 9.05% | [3] 2.2% | [4] -36.3% | [5] 10.6% | [6] -12.7%

Cc1nc(Cc2n[nH]c(C)n2)n[nH]1
inactive: [1] 14.4% | [2] -6.65% | [3] 11.9% | [4] 15.2% | [5] 3.4% | [6] 14.3%

N#CC(OC(=O)c1ccccc1)C(OC(=O)c1ccccc1)C(COC(=O)c1ccccc1)OC(=O)c1ccccc1 (stereo unspecified)
inactive: [1] -38.9% | [2] 6.3% | [3] 9.95% | [4] 20.5% | [5] -10.5% | [6] 26.6%

CCOC(=O)c1cc2c(cn1)[nH]c1cccc(N)c12
inactive: [1] -10.3% | [2] -39.5% | [3] 7.05% | [4] 5.85% | [5] -3.5% | [6] -9.55%

CC(C)CCOC(=S)S
inactive: [1] 35.2% | [2] 17.9% | [3] -22.6% | [4] -5.8% | [5] 34.2% | [6] -38.4%

CN1C(=O)Cc2ccccc21
inactive: [1] 9.9% | [2] -7.25% | [3] -13.3% | [4] 11.5% | [5] 20.8% | [6] -1.05%

CCCCNc1nc(Cl)nc(C(F)(F)F)c1N
inactive: [1] 7.35% | [2] 2.45% | [3] 6.55% | [4] -29.8% | [5] 1.4% | [6] 1.35%

CCCCCCCC(=O)Oc1cccc(C)c1
inactive: [1] -0.9% | [2] -3.3% | [3] -8.6% | [4] -10.3% | [5] -7.35% | [6] 2.2%

CC(=O)Oc1ccc(C2COc3cc(OC(C)=O)c(OC(C)=O)cc3C2)cc1 (stereo unspecified)
inactive: [1] 21.2% | [2] 31.6% | [3] 43% | [4] 9.4% | [5] 49.6% | [6] 37.5%

CC(=O)c1c[nH]c(=O)c2cc3c(cc12)OCO3
inactive: [1] -42.8% | [2] -14.1% | [3] -7.85% | [4] -10.4% | [5] 12.8% | [6] -8.3%

COc1ccc(-c2nc(-c3cc4ccccc4oc3=O)cs2)cc1
inactive: [1] 13.1% | [2] 13.6% | [3] -12.1% | [4] 7.7% | [5] -18.4% | [6] -35.1%

NC1=NS(=O)(=O)Nc2nc(-c3ccc(Cl)cc3)c(-c3ccc(Cl)cc3)nc21
inactive: [1] -16.6% | [2] -17.2% | [3] -25% | [4] 3.45% | [5] -22% | [6] -24.8%

O=C(CCC(=O)Nc1ccc(Cl)c(Cl)c1)CC(=O)c1ccc(F)cc1
inactive: [1] -17.4% | [2] -9.4% | [3] 14.4% | [4] 4.3% | [5] 19.1% | [6] -1.65%

O=Cc1c2cnc(c1O)CSCCCCSC2
inactive: [1] -9.2% | [2] -3.8% | [3] -10.8% | [4] -45.2% | [5] -16.4% | [6] -1.8%

O=C(NCCCl)NCc1cccc2c1CCCC2
inactive: [1] -12.5% | [2] 9.75% | [3] -3.85% | [4] -26.4% | [5] -3.1% | [6] -24.2%

CCc1cc(Cl)c(O)c(Cl)c1
inactive: [1] 4.2% | [2] 18.2% | [3] 6.2% | [4] -0.15% | [5] 17.5% | [6] 19%

COc1cc(/C=C2/C(=O)N(c3ccccc3)N=C2C)cc(OC)c1OC
inactive: [1] 12.6% | [2] -3.4% | [3] 24.1% | [4] 2.5% | [5] 11.6% | [6] 17.9%

Cc1cc(CC(N)C(=O)O)ccc1O (stereo unspecified)
inactive: [1] -0.65% | [2] 7.05% | [3] -6% | [4] -6.85% | [5] 0.5% | [6] -16.6%

CCOC(=O)C1=CC(C)(C(=O)OCC)Nc2c(nc(N)[nH]c2=O)N1 (stereo unspecified)
inactive: [1] -42.5% | [2] -12.9% | [3] -8.35% | [4] 4.35% | [5] -35.3% | [6] -19.9%

Cc1ccc(/C(C#N)=C/c2cccc([N+](=O)[O-])c2)cc1
inactive: [1] -3.1% | [2] -30.2% | [3] -32% | [4] 24.4% | [5] -17.4% | [6] -4.15%

Cc1ccc(C(=O)c2ccc(O)cc2)cc1
inactive: [1] -25.4% | [2] -7.65% | [3] -6.5% | [4] -21.8% | [5] -7.6% | [6] -14.2%

O=C(O)CC(O)(c1ccccc1C(=O)O)c1cccc2ccccc12 (stereo unspecified)
inactive: [1] -2.95% | [2] -4.05% | [3] 18.4% | [4] 25.2% | [5] -3.15% | [6] 22.3%

CC(=O)CC(=O)Nc1ccc(-c2ccccc2)cc1
inactive: [1] 19.7% | [2] 3.95% | [3] 18.1% | [4] -16.2% | [5] -6.9% | [6] -0.35%

O=C1/C(=C/c2ccccc2)Oc2cc(O)ccc21
inactive: [1] 31.9% | [2] -13.8% | [3] 33% | [4] 30.4% | [5] 27.4% | [6] 34.9%

O=C(NN=C1CCCCC1)NN=C1CCCCC1
inactive: [1] -40.2% | [2] -10.8% | [3] -29.2% | [4] -2.4% | [5] -6.55% | [6] -0.4%

CCOC(CNCc1ccc(OC)cc1)OCC
inactive: [1] -0.25% | [2] -3.1% | [3] 4% | [4] -2.05% | [5] 22.4% | [6] 7.6%

CCN(CC)CCOC(=O)c1c2nc3c(C(=O)OCCN(CC)CC)ccc(C)c3oc-2c(C)c(=O)c1N
inactive: [2] 35.9% | [3] 42.1% | [4] -5.2% | [5] 61.9% | [6] 36.3%
active: [1] 79.5%

CC(OC(C)(C)C)C(NC(=O)OCC1c2ccccc2-c2ccccc21)C(=O)NC(Cc1ccccc1)C(=O)OCc1ccccc1 (stereo unspecified) (Fmoc-Thr(tBu)-Phe-OBn; configuration not given here)
inactive: [1] -32.2% | [2] -7.7% | [3] -4.5% | [4] -15.7% | [5] -18.6% | [6] 0.45%

CCCNC(=O)c1cccc2c1-c1ccccc1C2=O
inactive: [1] -0.55% | [2] 3.85% | [3] -2.65% | [4] -1.7% | [5] 4.65% | [6] -1.45%

COc1cc(=O)[nH]c(-c2ccccc2)c1OC
inactive: [1] -3.55% | [2] 3.95% | [3] 9% | [4] -5.05% | [5] 7.7% | [6] 0.05%

O=C(O)CSc1nc2ccc(N3C(=O)C4C5C=CC(C5)C4C3=O)cc2s1 (stereo unspecified)
inactive: [1] 29.4% | [2] -2.65% | [3] -2.5% | [4] 11.3% | [5] -2.5% | [6] 6.15%

CCCOC(=O)Nc1cccc(C)c1
inactive: [1] 17.7% | [2] -5.65% | [3] -15.7% | [4] 0.4% | [5] 3% | [6] 8.95%

COc1ccc(/C=C2\N=C(N3CCOCC3)NC2=O)cc1
inactive: [1] -4.15% | [2] 7.25% | [3] 10.4% | [4] -13.8% | [5] -3.4% | [6] -43.8%

Cc1cccc(NC(=O)Nc2cccc(C)c2)c1
inactive: [1] -3.75% | [2] -2.95% | [3] -2% | [4] -25.9% | [5] -22.1% | [6] -18.2%

CCC(C)N=C1NS(=O)(=O)c2ccccc21 (stereo unspecified)
inactive: [1] 9.5% | [2] -3.3% | [3] -2.4% | [4] 33.2% | [5] -8.55% | [6] 7.85%
